Laboratory results reported in PubChem BioAssay (NCATS).
Values without a mark were called inactive. Calls follow the shape of the dose curve; as a rule, active = well fitted inhibition curve with a large enough effect; inconclusive = small, poorly fitted or top-dose-only effect; inactive = no such curve, though single readings can be large or run the other way.

assay: qHTS assay for measurement of the activity of small molecule inhibitors on Zika virus induced Caspase-3 activity in human astrocytoma cells (AID 1224859); details: SNB-19 ZIKV-induced caspase-3/7, luminescence, 6 h; series mostly up to 45.7 µM; activity change, negative = inhibition: at the top concentration;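 also: plate controls were ZIKV-infected untreated cells for no effect and uninfected cells for full effect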
Outline: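 Readout is luminescence from Caspase-Glo 3/7 added after a 6 h ZIKV infection (2 FFU/cell) of compound-pretreated (1 h) SNB-19 cells; data expressed as % inhibition versus uninfected and infected wells.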

| SMILES | activity change, negative = inhibition |
| --- | --- |
| O=C(O)CCCCCC(=O)NN=C1CCCC1 | -0.861% |
| CC(C)(C)[N+]([O-])=Cc1ccc(S(=O)(=O)O)cc1S(=O)(=O)O | 11.2% |
| C[C@@]12C[C@@]3(O)O[C@@H](O1)[C@]1(COC(=O)c4ccccc4)[C@@H]3C[C@@]12O[C@@H]1O[C@H](CO)[C@@H](O)[C@H](O)[C@@H]1O | -5.24% |
| Cc1cncc2cccc(S(=O)(=O)N3CCCN(C(=O)CN)C[C@@H]3C)c12 | -6.33% |
| O=C(O)C=Cc1ccc(Cn2ccnc2)cc1 | -12.3% |
| O=C(CN1C(=O)C2(CCCC2)NC[C@H]1c1cc(F)cc(F)c1)Nc1ccc2c(c1)C[C@@]1(C2)C(=O)Nc2ncccc21 | 17.6% |
| CCN1CCN(C(=O)N[C@H](C(=O)N[C@@H]2C(=O)N3C(C(=O)O)=C(CSc4nnnn4C)CS[C@@H]23)c2ccc(O)cc2)C(=O)C1=O | 10.4% [at 15.2 µM] |
| Cc1ccc(-n2[nH]c(C)c(N=Nc3cccc(-c4cccc(C(=O)O)c4)c3O)c2=O)cc1C | 19% |
| NC(=NCCCCCCN=C(N)N=C(N)Nc1ccc(Cl)cc1)N=C(N)Nc1ccc(Cl)cc1 | 19.8% |
| C=C(C)[C@@H]1CC[C@]2(C)CC[C@]3(C)[C@H](CC[C@@H]4[C@@]5(C)CC[C@H](O)C(C)(C)[C@H]5CC[C@]43C)[C@@H]12 | 17.9% |
| O=C1NC(O)CCN1[C@@H]1O[C@H](CO)[C@H](O)[C@H]1O (some centres undefined) | -13.4% |
| NS(=O)(=O)OC[C@@H]1C[C@@H](n2ccc3c(N[C@H]4CCc5ccccc54)ncnc32)C[C@H]1O | -1.72% |
| Cc1cc(-c2nnc3n2CCCCC3)c(C)n1-c1ccccc1 | 26.5% |
| NC(=O)Nc1sc(-c2ccc(F)cc2)cc1C(N)=O | 45.6% |
| C=C1CCC2[C@](C)(CO)C(O)CC[C@]2(C)C1CC=C1C(=O)OCC1O (some centres undefined) | 13.3% [at 92.8 µM] |
| CC[C@H]1OC(=O)[C@H](C)[C@@H](O[C@H]2C[C@@](C)(OC)[C@@H](O)[C@H](C)O2)[C@H](C)[C@@H](O[C@@H]2O[C@H](C)C[C@H](N(C)C)[C@@H]2O)[C@](C)(OC)C[C@@H](C)C(=O)[C@H](C)[C@@H](O)[C@]1(C)O | 8.04% |
| Cc1ccc2nc(NCCN)c3ncc(C)n3c2c1 | 86.5% |

| SMILES | activity change, negative = inhibition |
| --- | --- |
| CCc1cc(C(C)=NOCc2ccc(C3CCCCC3)c(C(F)(F)F)c2)ccc1CN1CC(C(=O)O)C1 | 3.01% |
| COc1cc(C(=O)NC2CCN(C)CC2)ccc1Nc1ncc2c(n1)N(C1CCCC1)CCC(=O)N2C(C)C | -14.8% |
| CC(C=CC=C(C)C=CC1=C(C)CCCC1(C)C)=CC=CC=C(C)C=CC=C(C)C=CC1=C(C)CCCC1(C)C | 46.5% |
| CCOC(=O)N1CCN([N+]([O-])=NOc2ccc([N+](=O)[O-])cc2C#N)CC1 | 43% |
| C[C@H]1[C@@H](OC(=O)CCC(=O)O)O[C@@H]2O[C@@]3(C)CC[C@@H]4[C@H](C)CC[C@@H]1[C@@]24OO3 | 12.7% |
| C[C@]12CCC(=O)C=C1[C@@H]1CC1[C@H]1[C@H]3[C@@H]4C[C@H]4[C@@]4(CCC(=O)O4)[C@@]3(C)CC[C@H]12 (some centres undefined) | -8.45% |
| COc1ccc(CCC(=O)c2c(O)cc(O[C@@H]3O[C@H](CO)[C@@H](O)[C@H](O)[C@@H]3O[C@@H]3O[C@@H](C)[C@H](O)[C@@H](O)[C@@H]3O)cc2O)cc1O | -0.142% |
| C[C@H](NCc1ccc(OCc2cccc(F)c2)cc1)C(N)=O | 69.5% |
| CC(=O)[C@]1(O)Cc2c(O)c3c(c(O)c2[C@@H](O[C@H]2C[C@H](N)[C@@H](O)[C@H](C)O2)C1)C(=O)c1ccccc1C3=O | 23.2% |
| CC(C)(O)CC[C@@H](O)[C@](C)(O)[C@H]1CC[C@@]2(O)C3=CC(=O)[C@@H]4C[C@@H](O)[C@@H](O)C[C@]4(C)[C@@H]3CC[C@]12C | -7.8% |
| C[C@@H](NCc1cc2ccccc2[nH]1)c1cccc2ccccc12 | -15.7% |
| CC(C=CC1=C(C)CCCC1(C)C)=CC=CC(C)=CC(=O)Nc1ccc(O)cc1 | 15.5% [at 92.8 µM] |
| CC(C)C[C@H](NC(=O)CNC(=O)c1cc(Cl)ccc1Cl)B1OC(=O)CC(CC(=O)O)(C(=O)O)O1 (some centres undefined) | 8.44% |
| Cc1cn([C@@H]2O[C@H](CO)[C@@H](O)[C@H]2F)c(=O)[nH]c1=O | -2.73% |
| c1cncc(CN2CCC(n3ncc4c(N5CCOCC5)nc(-c5ccc6[nH]ccc6c5)nc43)CC2)c1 | 55% |
| O=C(c1ccc(F)cc1)N1CCC[C@H](c2nc(-c3ccc(F)cc3)no2)C1 | -4.25% |
| CCCCCCCCCCCCc1ccc(S(=O)(=O)Nc2nncs2)cc1 | 15.8% |
